Results filed as inconclusive are left out. The source made the active and inactive calls. Calls come from the whole dose curve; as a rule, active = well fitted inhibition curve with a large enough effect; inconclusive = small, poorly fitted or top-dose-only effect; inactive = flat fitted curve, though single readings scatter.
Assays:
Experiment in all cases: qHTS profiling for inhibitors of Plasmodium falciparum proliferation (AID 504749); note: nearly all actives have a fitted effect of over 60% in size
Settings in all cases: P. falciparum in erythrocytes, SYBR Green DNA, 72 h; series mostly up to 28.7 µM
[1] = system: CP325
Procedure, shortened: (§1)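 Three-day growth assay of blood-stage parasites in erythrocytes (0.3% parasitemia, 2.5% hematocrit) at 37 C, 5% CO2, quantified by SYBR Green DNA staining after overnight detergent lysis.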

[2] = system: CP329
Procedure, shortened: as §1

[3] = system: CP335
Procedure, shortened: as §1

[4] = system: DFO2036
Procedure, shortened: as §1

[5] = system: DIV14
Procedure, shortened: as §1

[6] = system: DIV17
Procedure, shortened: as §1

[7] = system: DIV30
Procedure, shortened: as §1

[8] = system: ECU
Procedure, shortened: as §1

[9] = system: FAB9
Procedure, shortened: as §1

[10] = system: Dd2
Procedure, shortened: as §1

Measured: Potency
Potency is the fitted concentration of half-maximal effect.

CCCCCCCCCCCCCCCC[N+](C)(C)Cc1ccccc1
active: [1] 9.53 µM | [2] 10.7 µM | [3] 12 µM | [4] 2.82 µM | [5] 8.49 µM | [6] 8.49 µM | [7] 15.1 µM | [8] 3.16 µM | [9] 10 µM

O=[N+]([O-])c1ccc(O)c2ncccc12
active: [10] 12.6 µM

Nc1c2ccccc2nc2ccccc12
active: [4] 5.01 µM | [5] 8.49 µM | [6] 7.57 µM | [7] 15.1 µM | [10] 12.6 µM | [8] 10 µM

CN1CCC(Nc2ncc3ncnc(Nc4ccc(F)c(Cl)c4)c3n2)CC1
active: [3] 9.53 µM | [5] 10.7 µM | [6] 8.49 µM | [10] 7.94 µM | [8] 12.6 µM

O=C(Nc1ccc(Cl)cc1)Nc1ccc(Cl)c(Cl)c1
active: [1] 4.26 µM | [2] 8.49 µM | [3] 3.38 µM | [4] 2.82 µM | [5] 1.35 µM | [6] 0.953 µM | [7] 1.69 µM | [8] 3.55 µM | [9] 5.01 µM

Nc1ccc2cc3ccc(N)cc3nc2c1
active: [3] 6.01 µM | [5] 6.01 µM | [6] 12 µM | [9] 8.91 µM

CCCCCCCCCCCCCC[N+](C)(C)C
active: [1] 6.01 µM | [2] 5.36 µM | [3] 4.26 µM | [4] 4.47 µM | [5] 6.75 µM | [6] 7.57 µM | [7] 6.75 µM | [10] 6.31 µM | [8] 4.47 µM | [9] 11.2 µM

CC(NCCC(c1ccccc1)c1ccccc1)c1ccccc1 (configuration not stated)
active: [1] 15.1 µM | [3] 4.78 µM | [5] 5.36 µM | [6] 6.01 µM | [7] 8.49 µM | [10] 8.91 µM | [8] 7.94 µM

O=S(=O)(O)c1ccc2nc(-c3ccccc3)[nH]c2c1
not listed: [5]
inactive: all other assays above

CN1CCCN(C(c2ccccc2)c2ccc(Cl)cc2)CC1 (configuration not stated)
active: [3] 12 µM | [5] 1.69 µM | [6] 1.51 µM

Nc1ncnc2nc[nH]c12
inactive: all assays above

CCCCCCCCCCCCCCCC[n+]1ccccc1
active: [1] 5.36 µM | [2] 7.57 µM | [3] 6.75 µM | [4] 5.62 µM | [5] 6.75 µM | [6] 6.75 µM | [7] 13.5 µM | [10] 10 µM | [8] 7.08 µM
